Among the data in PubChem BioAssay (NCI) are growth values, retold here.

SMILES strings stand for the structures. About 83,000 compounds went through this panel and 20% of them were active in at least one assay; those are over-represented in the sample as a whole.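 Activity criterion: percent growth below 10, measured after cells in 96-well plates were exposed to a single compound concentration for 48 hours.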 Unmarked numbers belong to inactive results. The source made the active and inactive calls.

Some test systems named below: HCT-15 colon; HT29 colon; SNB-75 CNS; SNB-19 CNS; U251 CNS; PC-3 prostate; SK-MEL-5 melanoma; UACC-62 melanoma; LOX IMVI melanoma; SK-MEL-28 melanoma.
Common to all, as to test: NCI-60 one-dose screen, 48 h (100 = growth as untreated, 0 = no growth, -100 = all killed)
What all share (conditions): 10 µM unless noted

Take `O=c1c2cc(F)ccc2sc2c(NCCCN3CCCC3)nc3ccccc3c12`: the growth in the experiment with HCT-15 colon is 7.59% (active); in the experiment on HT29 colon, 5.1% (active); in the experiment on SNB-75 CNS, 21.5%; with SNB-19 CNS, 53.6%; in the experiment on U251 CNS, 33.2%; in the experiment with PC-3 prostate it was 43.8%. Moreover, the growth is 58.8% with SK-MEL-5 melanoma, -75.9% (active) in the experiment with UACC-62 melanoma, -87.1% (active) in the experiment with LOX IMVI melanoma and -52.8% (active) in the experiment on SK-MEL-28 melanoma.
As to `N#C/C(=C\c1ccc2c(c1)OCO2)n1nnc2cc(F)c(F)cc21`, the growth in the experiment with HCT-15 colon is 40.5%; with HT29 colon, 30.3%; with SNB-75 CNS it was 20.6%; with SNB-19 CNS, 82.3%; in the experiment with U251 CNS, 83.8%; in the experiment on PC-3 prostate, 51.4%. The growth in the experiment on SK-MEL-5 melanoma was 75.5%; with UACC-62 melanoma it was 47.6%; in the experiment on LOX IMVI melanoma it was 57.3%; in the experiment with SK-MEL-28 melanoma it was 92.5%.
As to `NC(=N\N=C/c1ccccc1[N+](=O)[O-])/C(N)=N\N=C/c1ccccc1[N+](=O)[O-]`, the growth with HCT-15 colon is 105%; in the experiment on HT29 colon it was 103%; with SNB-75 CNS, 97.9%; with SNB-19 CNS it was 106%; with U251 CNS, 108%; in the experiment with PC-3 prostate, 102%. The growth in the experiment on SK-MEL-5 melanoma is 105%; in the experiment on UACC-62 melanoma it was 108%; in the experiment on LOX IMVI melanoma, 104%; in the experiment on SK-MEL-28 melanoma, 118%.
On to `COc1ccc(-c2cc(-c3cc(OC)c(OC)c(OC)c3)c(C#N)c(N3CCOCC3)n2)cc1O`, for which the growth was 23.5% in the experiment on HCT-15 colon; 108% in the experiment with HT29 colon; 30.1% with SNB-75 CNS; 52.3% in the experiment with SNB-19 CNS; 51.1% in the experiment with U251 CNS; 38.9% in the experiment with PC-3 prostate. Besides, the growth with SK-MEL-5 melanoma is 60.8%; in the experiment with UACC-62 melanoma it was 89.9%; in the experiment with LOX IMVI melanoma, 13.7%; in the experiment on SK-MEL-28 melanoma it was 60%.
On to `COc1cc(C2CC(=O)Nc3c2c(C)nn3-c2nc3ccccc3[nH]2)cc2c1OCC(=O)N2` (stereo not given), for which the growth is 95.3% in the experiment with HCT-15 colon; 66.9% in the experiment on HT29 colon; 19.3% in the experiment on SNB-75 CNS; 49.1% with SNB-19 CNS; 55.2% in the experiment with U251 CNS; 69.1% in the experiment on PC-3 prostate. Moreover, the growth in the experiment with SK-MEL-5 melanoma was 52.3%; with UACC-62 melanoma it was 65.5%; with LOX IMVI melanoma, 51.2%; with SK-MEL-28 melanoma, 65.4%.
As to `CC(C)CC(NC(=O)CN(Cc1ccccc1)S(C)(=O)=O)C(=O)O` (stereo not given), the growth was 101% with HCT-15 colon; 97.4% with HT29 colon; 80% with SNB-75 CNS; 91.6% with SNB-19 CNS; 103% in the experiment on U251 CNS; 90.1% in the experiment on PC-3 prostate. In addition, the growth in the experiment with SK-MEL-5 melanoma was 95%; in the experiment with UACC-62 melanoma, 89.2%; in the experiment with LOX IMVI melanoma it was 100%; in the experiment on SK-MEL-28 melanoma, 100%.
Take `O=S(=O)(NCCCNc1cc(-c2c(-c3cccc(O)c3)nc3sccn23)ccn1)c1cccc(Cl)c1`: the growth in the experiment on HCT-15 colon is 28.4%; in the experiment on HT29 colon it was 50.2%; in the experiment with SNB-75 CNS, 14.2%; with SNB-19 CNS it was 67.3%; in the experiment with U251 CNS, 53.4%; with PC-3 prostate, 24.6%. For the same molecule, the growth in the experiment on SK-MEL-5 melanoma is 31.1%; with UACC-62 melanoma, 40.3%; in the experiment with LOX IMVI melanoma it was 29.6%; in the experiment on SK-MEL-28 melanoma, 60.7%.
As to `CCCCn1c(=O)c2c(nc(NCCc3ccc(O)c(O)c3)n2CCC)n(CCCC)c1=O`, the growth with HCT-15 colon was 39.4%; in the experiment with HT29 colon it was 70.9%; with SNB-75 CNS, 68.8%; in the experiment on SNB-19 CNS, 92.3%; in the experiment on U251 CNS, 77.2%; with PC-3 prostate it was 43.9%. Also, the growth is 83.1% in the experiment on SK-MEL-5 melanoma, 86.2% with UACC-62 melanoma, 57.4% with LOX IMVI melanoma and 86.9% in the experiment on SK-MEL-28 melanoma.
On to `CC(CCc1ccc(Cl)c(Cl)c1)NCc1ccc(C(C)(C)C)cc1` (stereo not given), for which the growth is 77.3% with HCT-15 colon; 39.6% in the experiment on HT29 colon; 70.6% in the experiment on SNB-75 CNS; 92.5% with SNB-19 CNS; 70.6% in the experiment on U251 CNS; 77.5% in the experiment with PC-3 prostate. For the same molecule, the growth in the experiment on SK-MEL-5 melanoma is 92.8%; in the experiment on UACC-62 melanoma it was 89.9%; in the experiment with LOX IMVI melanoma, 79.8%; in the experiment with SK-MEL-28 melanoma, 91.9%.
For the molecule `CCN1C(=O)N(CC)C2Nn3c(s/c(=C\c4cccc([N+](=O)[O-])c4)c3=O)=NC21` (stereo not given), the growth in the experiment on HCT-15 colon is 31.8%; with HT29 colon, 74.9%; with SNB-75 CNS, 20%; in the experiment on SNB-19 CNS, 53.3%; in the experiment on U251 CNS, 33.5%; in the experiment with PC-3 prostate, 35.8%. The growth in the experiment on SK-MEL-5 melanoma is 31.8%; with UACC-62 melanoma, 47%; with LOX IMVI melanoma, 56.4%; in the experiment on SK-MEL-28 melanoma, 57.3%.
As to `COc1ccc(C2=NN(C(=O)c3cc(OC)c(OC)c(OC)c3)C(c3ccc(Cl)cc3)C2)cc1OC` (stereo not given), the growth is 9.3% (active) in the experiment on HCT-15 colon; 15.2% in the experiment on HT29 colon; 21.9% with SNB-75 CNS; 29.1% in the experiment on SNB-19 CNS; 24% in the experiment on U251 CNS; 26.5% in the experiment on PC-3 prostate. Besides, the growth in the experiment with SK-MEL-5 melanoma is 9.51% (active); in the experiment with UACC-62 melanoma, 31.1%; with LOX IMVI melanoma it was 31.3%; in the experiment with SK-MEL-28 melanoma it was 46.1%.
As to `COc1ccc2c(c1)O/C(=C\c1cccc(OCC(=O)Nc3nc4ccccc4s3)c1)C2=O`, the growth with HCT-15 colon is 81.5%; in the experiment with HT29 colon it was 110%; in the experiment with SNB-75 CNS, 102%; with SNB-19 CNS, 83.6%; in the experiment on U251 CNS it was 70.5%; in the experiment on PC-3 prostate, 35%. For the same molecule, the growth is 96.7% in the experiment on SK-MEL-5 melanoma, 83.9% with UACC-62 melanoma, -85% (active) in the experiment with LOX IMVI melanoma and 96.7% in the experiment on SK-MEL-28 melanoma.
